Only a selection was taken, and hits are over-represented in it overall.
Tb PYK inh: T. brucei pyruvate kinase inhibition; Q57TT1; hit rate 0.12% among 410,000; TbPYK enzyme, Kinase-Glo Plus ATP luminescence, 45 min; Potency, µM (titrated, usually from 76.8 µM), for inactives: at the top dose activity, negative = inhibition, usual class: inhibitors; also: potency is read from the fitted curve at half-maximal effect; % is scaled to controls: 0 for no effect and ±100 for the full control effect; nearly all actives have a fitted effect of over 50% in size
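Screened from lowest to highest concentration, compounds were pinned into TbPYK/substrate mixtures, and ADP (130 uM final) was added. Plates sat at room temperature for 45 min prior to Kinase-Glo Plus detection by luminescence.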
CHX counter: counter-screen hit for Shiga toxin inhibitors, cycloheximide | cell reporter, cycloheximide protein synthesis inhibition counterscreen | max response, % | hit rate 12% among 300,000; in the data active = max response mostly above about 13%, no sharp cut-off; inactive = mostly below about 14%; also: read at 38.3 µM for the half of the compounds with a filed dose; 0% is about no effect
Shiga inhibitor: Shiga toxin inhibition | inhibition, % at 38.7 µM | Vero cells, Shiga toxin protein synthesis inhibition reporter | hit rate 9.2% among 290,000; in the data active = inhibition mostly above about 28%, no sharp cut-off; inactive = mostly below about 43%; also: 0% is about no effect
Sm TGR block: inhibitors of Schistosoma mansoni thioredoxin glutathione reductase. purified TGR, DTNB reduction, TNB absorbance 405 nm. Potency, µM (doses to about 114 µM), for the others: top-dose activity change, negative = inhibition, hits mostly inhibitors. hit rate 3% among 360,000; also: potency is read from the fitted curve at half-maximal effect; % is scaled to controls: 0 for no effect and ±100 for the full control effect; nearly all actives have a fitted effect of over 60% in size
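TGR 20 nM + NADPH 100 uM (dispensed conc.), cpd preinc 15 min RT; start with NADPH (500 uM addition) then DTNB (15 mM addition). Kinetic TNB absorbance, 405 nm filter. Four-parameter Hill fit across titration.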
LmPK inhibitor: inhibitors of Leishmania mexicana pyruvate kinase; purified LmPK, Kinase-Glo ATP luminescence, 1 h; Potency, µM (doses to about 57.5 µM), for the others: at the top dose activity change, negative = inhibition, actives largely listed as inhibitors; hit rate 0.37% among 290,000; also: potency is read from the fitted curve at half-maximal effect; % is scaled to controls: 0 for no effect and ±100 for the full control effect
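0.1 nM LmPK, 0.5 mM PEP, 0.1 mM ADP; 50 mM imidazole pH 7.2, 7 mM MgCl2, 50 mM KCl; 1 h RT. Kinase-Glo luminescence readout, normalized to no-enzyme (full inhibition) and uninhibited wells.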
Giardia FBPA inh: Giardia lamblia aldolase inhibition; A8B2U2; purified Giardia FBPA; Potency, µM (doses to about 59.6 µM), inactives show at the highest dose activity, negative = inhibition, hits mostly inhibitors; hit rate 0.71% among 290,000; AID 2451; also: potency is read from the fitted curve at half-maximal effect; % is scaled to controls: 0 for no effect and ±100 for the full control effect; nearly all actives have a fitted effect of over 55% in size
Target sequence (A8B2U2 whole entry, looked up): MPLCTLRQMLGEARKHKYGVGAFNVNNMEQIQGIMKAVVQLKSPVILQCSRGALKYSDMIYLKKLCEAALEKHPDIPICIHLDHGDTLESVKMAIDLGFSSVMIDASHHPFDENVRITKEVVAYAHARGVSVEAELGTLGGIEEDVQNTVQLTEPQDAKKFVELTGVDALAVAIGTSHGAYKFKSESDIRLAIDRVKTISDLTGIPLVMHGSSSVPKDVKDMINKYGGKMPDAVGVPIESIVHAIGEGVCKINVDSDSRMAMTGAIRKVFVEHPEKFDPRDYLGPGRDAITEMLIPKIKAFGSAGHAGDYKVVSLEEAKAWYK
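Giardia FBPA (40 nM reagent) was preincubated 10 min at RT with compound (up to 57.5 uM final), then substrate plus GAPDH/TPI/NAD/arsenate coupling system with diaphorase/resazurin was added; resorufin fluorescence (525/598 nm) was read after 20 min.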
An asterisk follows results filed as active; [ ] = dose if it differs, or a comment. Unless noted, calls follow the shape of the dose curve; as a rule, active = well fitted curve in the direction sought with a large enough effect; inconclusive = small, poorly fitted or top-dose-only effect, or another doubt; inactive = no such curve, though single readings can be large; an effect the other way counts as inactive or inconclusive.

CC(=O)c1ccc(N2CCN(C(=O)Nc3ccc(F)cc3)CC2)cc1 was read as CHX counter 21*, Shiga inhibitor 42, Sm TGR block 3%, LmPK inhibitor -2% and Giardia FBPA inh 6%.
`CCOc1ccc(NC(=O)CC2S/C(=N/N=C3CCCCCC3)NC2=O)cc1` (stereo not given) gave Tb PYK inh 2%, CHX counter -2, Shiga inhibitor 1, Sm TGR block -32% and LmPK inhibitor -5%.
CC(=O)n1nc(-c2ccccc2)nc1NCc1ccc(F)cc1 was read as Tb PYK inh 0%, CHX counter 20*, Shiga inhibitor 46, Sm TGR block -15%, LmPK inhibitor -10% and Giardia FBPA inh 2%.
Screening COC(=O)c1cc2n(n1)CCN(Cc1ccccc1Cl)C2=O returned Tb PYK inh -14%, CHX counter -1, Shiga inhibitor -3, Sm TGR block 5%, LmPK inhibitor -1% and Giardia FBPA inh 4%.
`O=C(CSc1ncnc2ccccc12)NCc1ccco1` gave Tb PYK inh 5%, CHX counter 1, Shiga inhibitor -4, Sm TGR block -20%, LmPK inhibitor -5% and Giardia FBPA inh 1%.
CC[C@@]1(O)C(=O)OCc2c1cc1n(c2=O)Cc2cc3cc(O)ccc3nc2-1 was read as Giardia FBPA inh -8%.
`CC1(c2nc3ccccc3[nH]2)CCC(=O)N1Cc1ccc(F)cc1` (stereo not given) gave Tb PYK inh -1%.
`COc1c(C(=O)Nc2ccc(Br)cn2)ccc2ccccc12` gave Tb PYK inh -4%, CHX counter 26*, Shiga inhibitor 76*, Sm TGR block -26%, LmPK inhibitor 3% and Giardia FBPA inh -4%.
`Cc1ccccc1/C=C1\OC(=O)c2ccccc21` gave Tb PYK inh -2%, CHX counter 20*, Shiga inhibitor 40*, Sm TGR block 7%, LmPK inhibitor -7% and Giardia FBPA inh 1%.
For Cc1ccc(C2Nc3ccccc3-n3c(-c4ccccc4)c4c(=O)n(C)c(=O)n(C)c4c32)cc1 (stereo not given) the results were Tb PYK inh 5% and Sm TGR block 0%.
O=C(COc1ccccc1)OCc1cc(-c2ccco2)on1 was read as Tb PYK inh 2% and Sm TGR block -17%.
`O=C(CCS(=O)(=O)c1cccs1)N1CCN(c2ccc(F)cc2)CC1` gave Tb PYK inh -12%, CHX counter 41*, Shiga inhibitor 79*, Sm TGR block -16%, LmPK inhibitor 3% and Giardia FBPA inh 3%.
For COc1ccc(/C=C/C(=O)c2cc(Cl)ccc2O)c(OC)c1 the results were Tb PYK inh 3%, CHX counter 25*, Shiga inhibitor 50*, Sm TGR block -16%, LmPK inhibitor -3% and Giardia FBPA inh 2%.
For O=C(Cc1c(F)c(F)c(F)c(F)c1F)Nc1nc(-c2ccccc2)cs1 the results were Tb PYK inh 0%, CHX counter -4, Shiga inhibitor 17, Sm TGR block 26%, LmPK inhibitor -5% and Giardia FBPA inh -5%.
Screening CCN(CC(=O)Nc1c(F)cccc1F)C(=O)c1cccc(S(=O)(=O)N2CCCc3ccccc32)c1 returned Tb PYK inh -4%.
For O=C1COc2ccc(N3C(=O)C=CC3=O)cc2N1 the results were CHX counter 9, Shiga inhibitor 40, Sm TGR block 0.4µM*, LmPK inhibitor 2% and Giardia FBPA inh inconclusive.
CCOc1ccc(-n2c(C)nc(O)c2N=Nc2ccccc2)cc1 was read as Tb PYK inh 0%, CHX counter 17*, Shiga inhibitor 67, Sm TGR block 6%, LmPK inhibitor 4% and Giardia FBPA inh 11%.
`O=C1Nc2ccccc2C1C(C[N+](=O)[O-])c1ccccc1` (stereo not given) gave Tb PYK inh -2%, CHX counter -3, Shiga inhibitor -9, Sm TGR block inconclusive, LmPK inhibitor 4% and Giardia FBPA inh 3%.
COc1ccc(C(=O)Nc2ccc(/C(C)=N/NC(=O)c3ccccc3O)cc2)cc1OC was read as Tb PYK inh 0%, CHX counter 37*, Shiga inhibitor 44*, Sm TGR block -3%, LmPK inhibitor 0% and Giardia FBPA inh -1%.
For COC(=O)CN1C(=O)[C@@H]2[C@H](C1=O)[C@@H]1CC(C(=O)OC)=C[C@@H](C(=O)OC)C3C1=C(C(=O)[C@]3(C)NC(=O)c1ccccc1)[C@@H]2C (stereo not given in full) the results were CHX counter -7, Shiga inhibitor -11 and Giardia FBPA inh 5%.
`COc1ccc(CCNC(=O)Cn2c(C)c3cnn(-c4ccccc4)c(=O)c3c2C)cc1OC` gave Tb PYK inh 4% and Sm TGR block 6%.
Screening CCn1c(NCc2c[nH]c3ccccc23)nc2ccccc21 returned Tb PYK inh -1%.
Screening COc1ccc(Cn2c(CCC(=O)Nc3cc(OC)c(OC)c(OC)c3)nc3cccnc32)cc1 returned Tb PYK inh -5% and Sm TGR block -4%.
For O=C(/C=C/c1ccccc1)Nc1cccc(C(=O)NCCCc2ccccc2)c1 the results were Tb PYK inh -4%.
For CC(=N/O)/C(C)=N\NC(=O)c1ccccn1 the results were Tb PYK inh -11%, CHX counter 14, Shiga inhibitor 56, Sm TGR block 22%, LmPK inhibitor -3%[11.5 µM] and Giardia FBPA inh -15%.
CN(C)CCNc1ncnc2c1cnn2-c1ccc(Cl)cc1 was read as Tb PYK inh 0%, CHX counter 30*, Shiga inhibitor 56, Sm TGR block -29%, LmPK inhibitor 14% and Giardia FBPA inh 2%.
For O=[N+]([O-])c1ccc2nc(C3CCCCC3)[nH]c2c1 the results were Tb PYK inh -2%, CHX counter 18*, Shiga inhibitor 46*, Sm TGR block 6%, LmPK inhibitor 2% and Giardia FBPA inh -11%.
COc1cc(SC)ccc1C(=O)Nc1ccccc1C#N was read as Tb PYK inh -1%, CHX counter 37*, Shiga inhibitor 91*, Sm TGR block 14%, LmPK inhibitor -10% and Giardia FBPA inh 0%.
CC(C)Oc1ccc(C(=O)Nc2nc3ccccc3[nH]2)cc1 was read as Tb PYK inh -12%, CHX counter 25*, Shiga inhibitor 33, Sm TGR block 3%, LmPK inhibitor -23% and Giardia FBPA inh 5%.
COc1ccccc1C(=O)NCCSCc1c(F)cccc1Cl was read as Tb PYK inh 2%, CHX counter 23*, Shiga inhibitor 25, Sm TGR block 11%, LmPK inhibitor 0% and Giardia FBPA inh 4%.
`Cc1cccc(NC(=S)NC(C)CCc2ccccc2)c1` (stereo not given) gave Tb PYK inh 0%, CHX counter -2, Shiga inhibitor 0, Sm TGR block -8%, LmPK inhibitor 2% and Giardia FBPA inh 2%.
